Test results reported in the GenesisPotency data set.
Screen size: about 290,000 compounds; about 3,000 (1%) were called active. This is one part of a sample in which actives are shown more often than they occur. No stated cut-off is given here; in the data, active means inhibition mostly above about 36% (no sharp cut-off); inactive means mostly below about 34%.

Each molecule was assayed against T1, Nucleotide-binding oligomerization domain-containing protein 1, Homo sapiens (UniProt Q9Y239) (assay: NOD1 signaling inhibitors, primary screen, cell-based, luminescence, uHTS (AID 1578)).
T1 sequence (whole entry): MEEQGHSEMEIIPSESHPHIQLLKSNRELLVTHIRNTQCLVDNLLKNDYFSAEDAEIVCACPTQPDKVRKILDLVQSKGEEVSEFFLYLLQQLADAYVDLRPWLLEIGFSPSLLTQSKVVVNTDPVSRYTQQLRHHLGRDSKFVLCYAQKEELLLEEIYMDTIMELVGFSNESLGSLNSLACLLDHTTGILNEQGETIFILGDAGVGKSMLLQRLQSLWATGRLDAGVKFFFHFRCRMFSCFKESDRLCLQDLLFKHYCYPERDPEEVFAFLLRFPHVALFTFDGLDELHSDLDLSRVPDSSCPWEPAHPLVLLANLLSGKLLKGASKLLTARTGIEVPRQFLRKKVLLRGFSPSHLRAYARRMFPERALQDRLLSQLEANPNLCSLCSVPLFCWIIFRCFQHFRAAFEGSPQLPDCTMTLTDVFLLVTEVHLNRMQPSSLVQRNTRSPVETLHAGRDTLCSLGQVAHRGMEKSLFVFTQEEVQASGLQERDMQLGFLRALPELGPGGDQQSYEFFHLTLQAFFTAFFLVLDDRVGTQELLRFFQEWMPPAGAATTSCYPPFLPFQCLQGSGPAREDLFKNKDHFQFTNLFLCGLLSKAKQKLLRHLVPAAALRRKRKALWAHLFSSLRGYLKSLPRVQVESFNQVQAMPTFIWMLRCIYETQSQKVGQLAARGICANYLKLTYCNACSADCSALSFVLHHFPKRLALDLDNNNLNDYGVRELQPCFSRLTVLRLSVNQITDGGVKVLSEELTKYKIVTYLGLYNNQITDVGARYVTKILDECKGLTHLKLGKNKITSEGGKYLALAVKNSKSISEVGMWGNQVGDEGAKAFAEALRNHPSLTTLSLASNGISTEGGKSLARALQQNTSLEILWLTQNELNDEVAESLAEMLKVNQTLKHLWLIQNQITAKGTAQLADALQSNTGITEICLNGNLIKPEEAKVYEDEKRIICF

outcome, active:
COc1ccc(NC(=O)/C(Cl)=C(/Cl)S(=O)Cc2ccccc2)cn1 (stereo unspecified)
O=C(Nc1nnc(SCc2ccc(F)cc2)s1)c1ccccn1
O=c1cc(CSc2ccc(Cl)cc2)nc(-c2ccccn2)[nH]1
N#CC1=C(N)N2C(=C(C#N)C1c1ccc(Br)cc1)Nc1ccccc12 (stereo unspecified)
Cc1cc(C)c(C(=O)/C=C/c2ccc(C(C)C)cc2)c(=O)[nH]1
Cl.O=[N+]([O-])c1ccc2ncnc(N3CCN(Cc4ccc5c(c4)OCO5)CC3)c2c1
C=CCSc1nsc(NC(=O)Nc2cccc(C(C)=O)c2)n1
O=C(Nc1ccc(S(=O)(=O)N2CCOCC2)cc1)c1ccc(CN2CCc3ccccc3C2)cc1
Cc1cccc(CS(=O)(=O)c2ncc(Cl)c(C(=O)Nc3c(C)cccc3C)n2)c1
COc1ccc(-c2nnc(NC(=O)c3ccc(F)cc3)o2)cc1
CN(Cc1ccccc1)C(=S)NC(=O)c1ccc(-c2ccccc2)cc1
O=C(Nc1nccs1)c1sc2cc(Cl)ccc2c1Cl
Cc1cccc(N(Cc2cc(=O)[nH]c3ccccc23)C(=O)CCl)c1
Cc1nc(N)c(C#N)c(-c2cccnc2)c1-c1ccccc1
Nc1c(Cl)ncnc1N/N=C/c1ccccn1
O=c1cc(CSc2nnc(-c3cccs3)n2Cc2ccccc2)nc2sc3ccccc3n12
CCOC(=O)C1=C(C)N=c2s/c(=C/c3cccc([N+](=O)[O-])c3O)c(=O)n2C1c1ccccc1 (stereo unspecified)
CCN(CC)S(=O)(=O)c1cccc(NC(=O)Nc2cccc(C(F)(F)F)c2)c1
COc1cccc(C(=O)Nc2ccc3nc(N4CCN(c5ncccn5)CC4)cc(C)c3c2)c1OC
COc1ccc(NS(=O)(=O)c2cccc(NC(=O)c3ccc(Cl)nc3)c2)cc1
CN(c1ccccc1)S(=O)(=O)c1ccc(NC(=O)c2nc(S(C)(=O)=O)ncc2Cl)cc1
COc1cc(OC)cc(-c2nnc(NC(=O)c3ccc4c(c3)OCCO4)o2)c1
COc1ccc(N(C(=O)CCl)C(C(=O)NCCc2ccccc2)c2cccs2)cc1 (stereo unspecified)
O=C(Nc1nnc(-c2ccc3c(c2)CCCC3)o1)c1ccccc1Cl
N=C1S/C(=C\c2ccc(-c3cccc(Cl)c3)o2)C(=O)N1c1nccs1
CNc1nc(-c2ccc3c(c2)CCN3S(=O)(=O)c2ccccc2)c(C)s1
O=C(Nc1nc(-c2ccccc2)cs1)c1ccc2c(=O)n3c(nc2c1)CCCCC3
Cc1ccc(NC(=S)N/N=C/c2ccc([N+](=O)[O-])s2)cc1
O=C(Nc1nc(-c2ccccn2)cs1)Nc1ccc(F)cc1F
Cc1cc(Br)ccc1NC(=O)c1cnc(N2CCN(c3ccccn3)CC2)c2ccccc12
Cc1sc2ncnc(Sc3nnnn3-c3ccc(Cl)cc3)c2c1C
CCOc1ccccc1CNC(=O)Cn1nc(C)c2c(C)n(-c3ccc(C)cc3)nc2c1=O
O=[N+]([O-])c1cc([N+](=O)[O-])c2oc(-c3ccccc3)c(Br)c2c1O
CCc1c(C)sc2nc(C(C)C)nc(SCC(=O)N3CCc4ccccc4C3)c12
COc1ccc(C2C(O)C(c3c[nH]c4ccccc34)=NN2C(=O)CCl)cc1 (stereo unspecified)
C(=N\Nc1nc2ccccc2s1)/c1ccccn1
Cn1c(=O)c2c(nc(NCc3ccco3)n2C/C=C/c2ccccc2)n(C)c1=O
CCn1c(=O)c2c(cnn2C)c2ccccc21
N#C/C(=C(/O)COc1ccc(Cl)cc1)c1nc2ccccc2s1
COc1ccc(NC(=O)c2ccc(-c3ccccc3)cc2)cc1NS(=O)(=O)c1ccc(F)cc1
O=C(N/N=C/c1ccc([N+](=O)[O-])s1)c1ccncc1
Cc1sc2ncnc(Sc3nnnn3-c3ccccc3)c2c1C
COc1cccc(NC(=O)Nc2nc(-c3ccc(OC)c(OC)c3)cs2)c1
O=C(NC(=S)N(CCCCO)C1CCCCC1)c1sc2ccccc2c1Cl
C/C(=N\NC(=O)c1cccc(Br)c1)c1ccccn1
C=CCSc1nc2ccccc2n1C(=O)/C=C/c1ccc(OC)c(OC)c1
CC(C)(C)c1ccc(-c2noc(CCC(N)=O)n2)cc1
COc1ccc2c(C(=O)CCl)c[nH]c2c1
C/C(=N\NC(=O)c1ccccc1Cl)c1ccccn1
COc1ccc(N(C(=O)CCl)C(C(=O)NC2CCCCC2)c2cccnc2)cc1 (stereo unspecified)
Brc1ccc2ncnc(Nc3cccc4ccccc34)c2c1
COc1ccc(NC(=O)/C(Cl)=C(/Cl)S(=O)Cc2ccccc2Cl)cn1 (stereo unspecified)
COc1cccc(Nc2nc(NCCO)c3ccccc3n2)c1.Cl
Cc1cc(Nc2cccc([N+](=O)[O-])c2)n2c(nc3ccccc32)c1C#N
C/C(=N\NC(=O)COc1ccccc1-c1ccccc1)c1ccccn1
O=C(Nc1ccc([N+](=O)[O-])cc1)Nc1nc(-c2ccc(Cl)s2)cs1
CC(C)c1ccc(-n2c(-c3ccccc3)c[n+]3c2CCc2ccccc2-3)cc1.[Br-]
CC(=O)Oc1c(C)cc(Cl)cc1C(=O)Nc1ccc([N+](=O)[O-])cc1Cl
Cc1ccc(-c2csc(NC(=O)C3=NN(c4ccccc4)C(=O)CC3)n2)cc1
COc1ccc(CCNc2ncnc3cc(OC)c(OC)cc23)cc1OC
COc1ccc(Br)cc1/C=C/C(=O)c1ccc(NC(C)=O)cc1
Cc1nc2ccccc2c(C)c1C(=O)c1ccc(F)cc1.Cl
O=C(Nc1ccc(Cl)c(Cl)c1)Nc1ccc(Br)cc1F
Cn1c(/C=C/c2ccc(Cl)cc2Cl)c([N+](=O)[O-])c(=O)n(C)c1=O
Cc1csc2ncnc(N3CCN(C(=O)Nc4ccc(OC(F)(F)F)cc4)CC3)c12
CCOC(=O)c1csc(Nc2nc3ccc(F)cc3s2)n1
O=C(Cn1ncc(Cl)c(Cl)c1=O)c1ccc(Cl)cc1
Cc1cccc(/C=N/NC(=O)c2cccc([N+](=O)[O-])c2)n1
CC(=O)c1cccc(NS(=O)(=O)c2ccc(-c3cnc(C4CC4)o3)cc2)c1
C=CCn1nc([N+](=O)[O-])nc1Sc1cccc2cccnc12
Cc1c(C#N)c(NC(=O)CCl)n(Cc2cccs2)c1C
COC(=O)c1cccc2c1-c1ccccc1/C2=N/O
CC(Nc1ncnc2ccccc12)c1ccccc1 (stereo unspecified)
Cc1ccc(OCC(=O)c2cc(C)n(Cc3ccco3)c2C)c([N+](=O)[O-])n1
N=C1SCC(=O)N1c1ncc(Cc2ccccc2Cl)s1
CCc1ccc(NC(=O)C2CCN(S(=O)(=O)c3ccc4c(c3)CC(C)N4C(C)=O)CC2)cc1 (stereo unspecified)
COc1ccc2c(c1)c(C(C)=O)c(C)n2CCc1ccccc1
CC1(C)CC(N2CCN(C(c3ccccc3)c3ccccc3)CC2)=CC(=[N+]2CCCCC2)C1.[I-]
Cc1ccc(S(=O)(=O)c2cc3cc(Br)ccc3oc2=O)cc1
COc1ccc(-[n+]2c(C)cc(/C=C3\Sc4ccccc4N3C)cc2C)cc1.[I-]
O=C(NCCCSc1ccccc1)c1cc(Cl)ccc1O
Br.CCCCCCCCn1ccc(=N)cc1
O=C(OCn1ncc(Cl)c(Cl)c1=O)c1cccc(C(F)(F)F)c1
CCCN(CC(=O)Nc1ccccc1C)C(=O)CCl
CC1CCCCN1S(=O)(=O)c1ccc(C(=O)Nc2nnc(-c3ccccc3Cl)o2)cc1 (stereo unspecified)
COc1ccc2sc3c(=O)[nH]c4ccccc4c3c2c1
O=C(Cn1ncc(Cl)c(Cl)c1=O)N1CCc2ccccc21
Cc1ncoc1C(=O)NC1CCCc2c1cnn2-c1ccc(C(C)(C)C)cc1 (stereo unspecified)
O=C(N/N=C/c1ccccn1)c1cc(-c2ccc(Cl)cc2)nc2ccccc12
S=c1[nH]nc(-c2cc(-c3ccccc3)n[nH]2)n1/N=C/C(Br)=C/c1ccccc1
COc1cc(NC(=O)c2ccccc2NS(=O)(=O)c2ccc(Cl)s2)cc(OC)c1
COc1ccccc1-c1nnc(Sc2nc([N+](=O)[O-])nn2C)o1
O=[N+]([O-])c1nn(-c2ccc3c(c2)OCCO3)n(O)c1=Nc1ccccc1
Nc1ncc(Br)cc1S(=O)(=O)Nc1cc(C(F)(F)F)cc(C(F)(F)F)c1
Cc1ccc(C(=O)OCn2ncc(Cl)c(Cl)c2=O)cc1
O=C(Nc1ccc(S(=O)(=O)Nc2ccc(F)cc2)cc1)c1ccc(CN2CCOCC2)cc1
O=C(Nc1nc2ccccc2n1CCOc1ccc(Cl)cc1)c1ccco1
COc1ccc(CCNc2ncnc3sccc23)cc1OC
Cc1c(C)c2ccc(OCC(=O)Nc3ccccn3)c(C)c2oc1=O
COc1ccc(OC)c(CCNC(=O)Cn2nc(C)c3c(C)n(-c4ccc(C)cc4)nc3c2=O)c1
O=C(CCl)N(c1ccccc1)c1c[nH]c2ccccc12
CC1=C(C(=O)OCc2ccc3c(c2)OCO3)C(c2ccccc2)NC(=O)N1 (stereo unspecified)
O=S(=O)(Nc1cccc2ncccc12)c1cccs1
CC(C)(C)C(=O)/C(=C/c1ccc(Cl)cc1)n1cncn1
CCCCOC(=O)c1[nH]c2c(c1C)C(=O)CC(c1cc(OC)c(OC)c(OC)c1)C2 (stereo unspecified)
COc1cccc(CNc2ncnc3cc(Cl)ccc23)c1
O=S1(=O)Nc2c(ccc3cccnc23)-c2ccccc21
O=C(N/N=C/c1ccc([N+](=O)[O-])o1)c1ccccc1-n1cccc1
Cc1scc(C(=O)N/N=C/c2ccc([N+](=O)[O-])o2)c1C
O=[N+]([O-])c1ccc(/C=N/N=C/c2ccc([N+](=O)[O-])o2)o1
O=C(N/N=C/c1ccc([N+](=O)[O-])o1)c1ccc2c(c1)OCO2
